Compounds with a hit are over-represented: about 3.2% of the library has one in this group of screens.
14-3-3 Bad PPI – disrupts binding of bovine 14-3-3 zeta to phospho-Bad peptide; P63103; inhibition, % at 21.7 µM; TR-FRET 14-3-3zeta/Dy647-pBad peptide displacement, 1 h; AID 781; 220,000 compounds, 0.71% hits;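 active means inhibition above about 70%, limit read from the data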;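 further: 0% = full 14-3-3 plus peptide FRET controls and 100% = background without 14-3-3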
Target sequence (P63103 whole entry, looked up): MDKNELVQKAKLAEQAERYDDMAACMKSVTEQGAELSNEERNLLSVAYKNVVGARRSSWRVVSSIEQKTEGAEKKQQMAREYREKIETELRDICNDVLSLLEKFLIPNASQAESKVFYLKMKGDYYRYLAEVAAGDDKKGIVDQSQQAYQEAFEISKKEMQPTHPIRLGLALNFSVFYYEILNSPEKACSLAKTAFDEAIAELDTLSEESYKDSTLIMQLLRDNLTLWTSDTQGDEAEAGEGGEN
Mcl1-Bid inh – disrupts binding of human Mcl-1 to Bid peptide; Q07820; TR-FRET Mcl-1/Bid-Dy647 peptide binding, 1536-well; inhibition, % at 21.7 µM; 220,000 compounds, 0.97% hits; AID 1021;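 active means compounds that cut the binding signal by more than half at the single screening dose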;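 further: His-tagged Mcl-1 with europium anti-His antibody binding Bid BH3 peptide; 0% = Mcl-1 plus peptide wells and 100% = peptide-only wells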
Mcl1-Noxa inh – disrupts binding of human Mcl-1 to Noxa peptide. inhibition, % at 21.7 µM. TR-FRET Mcl-1/Noxa peptide binding, 2 h. AID 1022. 220,000 compounds, 1.5% hits;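 active means compounds that cut the protein-peptide binding signal by more than 50% relative to plate controls in a single-dose test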;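 further: His-tagged Mcl-1 with rhodamine Noxa BH3 peptide and terbium anti-His antibody; 0% = Mcl-1 plus Noxa peptide wells and 100% = peptide-only wells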
NCF1 inh – inhibitors of human p47phox binding; p47phox/p22phox peptide binding, fluorescence polarization, 2 h; P14598; inhibition, % at 24.7 µM; 220,000 compounds, 0.53% hits; AID 1274;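 active means inhibition above about 30%, limit read from the data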;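 further: 0% = p47phox with labelled peptide and 100% = labelled peptide alone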
Target sequence (P14598 whole entry, looked up): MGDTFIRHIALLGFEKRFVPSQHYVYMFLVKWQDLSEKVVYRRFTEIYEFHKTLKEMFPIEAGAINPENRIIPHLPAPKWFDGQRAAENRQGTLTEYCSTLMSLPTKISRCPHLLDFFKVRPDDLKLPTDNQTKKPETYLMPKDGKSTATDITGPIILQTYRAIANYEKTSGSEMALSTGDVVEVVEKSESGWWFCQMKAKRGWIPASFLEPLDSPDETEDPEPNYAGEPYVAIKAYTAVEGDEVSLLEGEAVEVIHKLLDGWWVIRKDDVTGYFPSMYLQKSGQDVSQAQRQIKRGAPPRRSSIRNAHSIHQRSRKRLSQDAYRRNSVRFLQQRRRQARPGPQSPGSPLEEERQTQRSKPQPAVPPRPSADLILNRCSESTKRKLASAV
Bim-Mcl-1 – disrupts Bim peptide binding to human Mcl-1; Q07820; Bead-based flow cytometry, Bim peptide-Mcl-1 binding; inhibition, % at 10 µM; 190,000 compounds, 0.1% hits; AID 1009; in the data active means inhibition above about 40%;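 further: 0% = no compound tracer wells and 100% = peptide blocker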
Active calls of the source: *; [ ] = another dose, or the depositor's remark.

Screening COCCn1c(N)c(N(Cc2ccccc2)C(=O)Cc2c(Cl)cccc2Cl)c(=O)[nH]c1=O returned 14-3-3 Bad PPI -3, Mcl1-Bid inh 46, Mcl1-Noxa inh 10, NCF1 inh -3 and Bim-Mcl-1 1.
For C=CCc1ccccc1OCCCCN1CCCC1 the results were 14-3-3 Bad PPI 79*, Mcl1-Bid inh 26, Mcl1-Noxa inh 3, NCF1 inh -8 and Bim-Mcl-1 2.
`CO[C@@]1(NC(=O)Cc2cccs2)C(=O)N2C(C(=O)O)=C(COC(N)=O)CS[C@@H]21` gave 14-3-3 Bad PPI 73*, Mcl1-Bid inh -87, Mcl1-Noxa inh 38, NCF1 inh -11 and Bim-Mcl-1 -1.
For O=C(CSc1nc2ccccc2o1)N/N=C/c1ccc(O)c(O)c1 the results were 14-3-3 Bad PPI 6, Mcl1-Bid inh -132, Mcl1-Noxa inh 37 and NCF1 inh -8.
Screening COc1cccc(-n2nnc3c(=O)n(CC(=O)Nc4ccccc4C)cnc32)c1 returned 14-3-3 Bad PPI 0, Mcl1-Bid inh -24, Mcl1-Noxa inh -14, NCF1 inh 8 and Bim-Mcl-1 4.
O=c1oc2ccccc2cc1-c1nc(-c2cccs2)cs1 was read as 14-3-3 Bad PPI -6, Mcl1-Bid inh 7, Mcl1-Noxa inh 1, NCF1 inh 52* and Bim-Mcl-1 14.
NC(=O)c1cc(N=Nc2c(N)[nH]n(-c3c(Cl)cc(Cl)cc3Cl)c2=O)ccc1Cl was read as 14-3-3 Bad PPI -13, Mcl1-Bid inh -34, Mcl1-Noxa inh 14, NCF1 inh -7 and Bim-Mcl-1 0.
`CN(C)c1ccc2nc3ccc(=[N+](C)C)cc-3sc2c1` gave 14-3-3 Bad PPI -145, Mcl1-Bid inh -111, Mcl1-Noxa inh 58*, NCF1 inh active and Bim-Mcl-1 5.
Screening CCOC(=O)c1ccc(NC(=O)c2cc3c(s2)CCC3)cc1 returned 14-3-3 Bad PPI 3, Mcl1-Bid inh -2, Mcl1-Noxa inh 33 and NCF1 inh -1.
For Cn1c(-c2ccccc2)c(C(=O)CCl)c2ccccc21 the results were 14-3-3 Bad PPI -2, Mcl1-Bid inh -23, Mcl1-Noxa inh 70*, NCF1 inh 0 and Bim-Mcl-1 0.
Screening CNC(=O)/C(C#N)=C/c1ccc(-c2ccc(OC)cc2[N+](=O)[O-])o1 returned 14-3-3 Bad PPI 33, Mcl1-Bid inh 66*, Mcl1-Noxa inh 40, NCF1 inh -2 and Bim-Mcl-1 1.
For CCC1=NN2C(=N)/C(=C\c3cccn3-c3ccc(Br)cc3)C(=O)N=C2S1 the results were 14-3-3 Bad PPI 79*, Mcl1-Bid inh 41, Mcl1-Noxa inh 46, NCF1 inh 43* and Bim-Mcl-1 2.
Screening Nc1ncnc(Nc2ccccc2Cl)n1 returned 14-3-3 Bad PPI -1, Mcl1-Bid inh -19, Mcl1-Noxa inh 13 and NCF1 inh 8.
`CC1CCCCN1C(=O)COC(=O)/C=C/c1ccc2ccccc2n1` (centres undefined) gave 14-3-3 Bad PPI 1, Mcl1-Bid inh -11, Mcl1-Noxa inh 20, NCF1 inh -3 and Bim-Mcl-1 -2.
Screening COc1cc(NS(=O)(=O)c2ccc(NC(=S)NC(=O)/C=C/c3ccc(F)cc3)cc2)ncn1 returned 14-3-3 Bad PPI -12, Mcl1-Bid inh -56, Mcl1-Noxa inh 1 and NCF1 inh -11.
Screening O=C(Nc1cccc(S(=O)(=O)NC2=NCCC2)c1)c1cc(-c2ccco2)nc2ccccc12 returned 14-3-3 Bad PPI 66, Mcl1-Bid inh 49, Mcl1-Noxa inh 99* and NCF1 inh -6.
`O=C(Cn1nnc(-c2cccs2)n1)Nc1ccccc1C(F)(F)F` gave 14-3-3 Bad PPI -3, Mcl1-Bid inh -11, Mcl1-Noxa inh 12, NCF1 inh -5 and Bim-Mcl-1 -2.
`COc1ccc(C2CC(C)=C(C#N)S(=O)(=O)C2C#N)cc1` (centres undefined) gave 14-3-3 Bad PPI -6, Mcl1-Bid inh -70, Mcl1-Noxa inh 7 and NCF1 inh -15.
`O=C(Nc1nnc(C2CC2)s1)c1n[nH]c(=O)c2ccccc12` gave 14-3-3 Bad PPI -7, Mcl1-Bid inh -22, Mcl1-Noxa inh -8 and NCF1 inh -9.
CN1N=C(C(=O)N2CCCC(C(=O)c3cccc(C(F)(F)F)c3)C2)CCC1=O (centres undefined) was read as 14-3-3 Bad PPI -4, Mcl1-Bid inh -19, Mcl1-Noxa inh 16, NCF1 inh -6 and Bim-Mcl-1 48*.
`Cc1cc(C)c(C)c(S(=O)(=O)N2CCN(CC(=O)Nc3sccc3C#N)CC2)c1C` gave 14-3-3 Bad PPI -34, Mcl1-Bid inh -41, Mcl1-Noxa inh -2, NCF1 inh -84 and Bim-Mcl-1 0.
For COCCN1C(=O)Cc2c1nc(N)c1c(N)nc(N3CCN(c4ccc(F)cc4)CC3)c(C#N)c21 the results were 14-3-3 Bad PPI -18, Mcl1-Bid inh -6, Mcl1-Noxa inh 61*, NCF1 inh 3 and Bim-Mcl-1 0.
Screening O=[N+]([O-])c1ccccc1/C=C/C=N/n1c(-c2cc(-c3ccccc3)n[nH]2)n[nH]c1=S returned 14-3-3 Bad PPI 49, Mcl1-Bid inh -33, Mcl1-Noxa inh 58* and NCF1 inh 4.
For O=C(Nc1ccc(S(=O)(=O)Nc2ncccn2)cc1)c1cnc(Cl)c(Cl)c1 the results were 14-3-3 Bad PPI -4, Mcl1-Bid inh -9, Mcl1-Noxa inh 22, NCF1 inh -34 and Bim-Mcl-1 -3.
Screening O=C(CCN1C(=O)/C(=C/c2ccccc2)SC1=S)NNC(=O)c1cccnc1 returned 14-3-3 Bad PPI -5, Mcl1-Bid inh -1, Mcl1-Noxa inh 19, NCF1 inh 7 and Bim-Mcl-1 0.
`Cc1nc2sc(C(c3cccs3)N3CCOCC3)c(O)n2n1` (centres undefined) gave 14-3-3 Bad PPI 2, Mcl1-Bid inh 76*, Mcl1-Noxa inh 30, NCF1 inh -5 and Bim-Mcl-1 -1.
`CCOC(=O)c1c(NC(=O)N/N=C/c2ccc(O)c(OC)c2)sc(C(C)=O)c1C` gave 14-3-3 Bad PPI 58, Mcl1-Bid inh 71*, Mcl1-Noxa inh 84* and NCF1 inh -10.
CC1OC(OCC2OC(Oc3c(-c4ccc(O)cc4)oc4cc(O)cc(O)c4c3=O)C(O)C(O)C2O)C(O)C(O)C1O (centres undefined) was read as 14-3-3 Bad PPI 35, Mcl1-Bid inh -7, Mcl1-Noxa inh 54*, NCF1 inh -16 and Bim-Mcl-1 0.
`O=C(O)c1ccc(Cl)c2c1C1C=CCC1C(c1ccccn1)N2` (centres undefined) gave 14-3-3 Bad PPI 21, Mcl1-Bid inh 56*, Mcl1-Noxa inh 89*, NCF1 inh 40* and Bim-Mcl-1 5.
Screening CCCCC(=O)Nc1cccc(NC(=O)c2cccnc2Cl)c1 returned 14-3-3 Bad PPI -6, Mcl1-Bid inh -5, Mcl1-Noxa inh -1 and NCF1 inh -12.
`Cn1ccnc1C(=O)c1cccc([N+](=O)[O-])c1` gave 14-3-3 Bad PPI 91*, Mcl1-Bid inh -14, Mcl1-Noxa inh 13, NCF1 inh 1 and Bim-Mcl-1 -2.
Screening CCSc1ncc(/C=N/Nc2ccc([N+](=O)[O-])cc2)n1C returned 14-3-3 Bad PPI 23, Mcl1-Bid inh 41, Mcl1-Noxa inh 80*, NCF1 inh -63 and Bim-Mcl-1 -3.

Source: PubChem BioAssay
